Reference: the supplement of paper PMC11417369
± gives the standard deviation of the averaged measurements. In all, about 25,000 sequences were measured (“ln(normalized median fluorescence intensity)”: median about 8.6, highest 2% from about 10 on). The sample holds the highest values, similar sequences and a random draw of the others, so the mix is not that of the screen.

These sequences were tested on PfAP2-EXP AP2 domain (GST-tagged) (assay: gcPBM binding intensity (ln(normalized median fluorescence intensity)); higher = stronger DNA binding).
Outline: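 Plasmodium falciparum DNA-binding domains carrying a GST tag were expressed in E. coli and applied for 1 h, at about 25 μg on average, to an Agilent 4 × 180k array. The array held primer-extended double-stranded 36-bp intergenic genomic probes together with negative controls, and binding took place in 1× PBS with 1% milk, 0.2 mg/ml BSA, 0.5% salmon testes DNA and 0.03% Triton X-100. An Alexa488 anti-GST antibody detected bound protein, and the array was scanned at 488 nm. Binding intensity is taken as the highest Masliner-normalised natural-log median intensity across replicate spots of either probe orientation.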

Sequence | gcPBM binding intensity (ln)
TAAATATATATAACATGTACATAAAATATATATATA [XGTACX_site4431] | 9.53 ± 0.13
ATTTTAGGAAAAAAAAGTACATATAATTTTTTATAT [XGTACX_site6954] | 8.19 ± 0.31
TATTGCCCTGGACACACACACATATATATATATATA [CACACA_site5389] | 10.2 ± 0.51
TTTTTATTTATATGATACTTATATATATATATATAT [CACACA_negctrl_site462] | 10.2 ± 0.16
CATATATAGATATATACACACATACATACATACATA [CACACA_site7748] | 8.55 ± 0.38
ATATTTATAACTTGGTGTACTTTGAAAAAAAAAAAA [XGTACX_site5194] | 8.38 ± 0.26
TTTATTTTGACAGATTGTACACTTTATACATGTTTT [XGTACX_site2356] | 8.8 ± 0.44
AATTGCTCGATATATGCACACAGTTTTGTTATTTTT [CACACA_site8465] | 8.94 ± 0.36
ATAAAAACATAAAAATGTACATATATATATATATAT [XGTACX_site7165] | 10.1 ± 0.25
ACATATTAATTATAAAGTACATATATATATATATAT [XGTACX_site4540] | 10.3 ± 0.18
ATATATATTATGTGTGTGCACTTTTGTTATTATTAT | 9 ± 0.33
ATATATATATATATATGTACATACTATACAATAATT [XGTACX_site3546] | 10.4 ± 0.29
ATAATATAAATATGCACACAAATTATTACCCAAAAA [CACACA_site2524] | 8.56 ± 0.2
AATAACCACCAACACACACACATATATATATATATA [CACACA_site3540] | 10.2 ± 0.45
TATTGTTATGTCGTTATTAACTTTCTTTAATTAATT [CACACA_negctrl_site174] | 8.95 ± 0.29
ACAACATATGTTATCACACACATATAAATATAAATA [CACACA_site7038] | 8.41 ± 0.54
ATTTTCATGATAAAGGTGCAATTATTTTTATAAGAA | 8.74 ± 0.13
ATACATATATATATATGTACATATGTATTTTTTATT [XGTACX_site105] | 8.63 ± 0.38
CTTAAGTAAAATTAAAGTACATGGACAAAAAATATA [XGTACX_site7900] | 8.87 ± 0.28
TATTTATTGTGATACTTATATTATTTTATGATTAAA [CACACA_negctrl_site901] | 8.27 ± 0.37
ATTTATATTCCAATATGTACATATTTTCGTATAACC [XGTACX_site8507] | 8.88 ± 0.35
TATAAAAAAAACGAAAAAAAAAAAAAAAATACAGGA [TGCATGCA_negctrl_site585] | 8.54 ± 0.61
GTGTAAAAATTAAAGTGTACACATATATATATATAT [XGTACX_site2251] | 10.2 ± 0.31
TTTTTTTTTTACTTCACACATATACATTTATATTTA [CACACA_site4385] | 8.7 ± 0.44

Sequence | gcPBM binding intensity (ln)
TCCATATGCAAACTGGTGCACAAGTAGCTTTTATAT | 8.99 ± 0.3
CCATATACAACCATACGTACATATATATATATATAT [XGTACX_site8193] | 10.2 ± 0.2
TTTCTATTACGAACGTGTACATACATTATTCTTAAA [XGTACX_site5816] | 8.88 ± 0.26
TTTTTTTTTTTTGATGCACACACCTGAACGAGTTAA [CACACA_site317] | 8.62 ± 0.32
ATACTAAAAATGAATGTACACATATATATATATATA [TGCATGCA_negctrl_site209] | 10.2 ± 0.33
CTGAAATTAACAAAAGTGCATAAAAATAAAAAATAT [GTGCAC_site9652] | 8.99 ± 0.29
ATGTGTGTATACATCAATTATATATATATTATGTAT [GTGCAC_negctrl_site720] | 8.6 ± 0.33
TTGTATTTTTAAATGACACACACATATATATATATA [CACACA_site8481] | 10.1 ± 0.38
TTCTCATCCTTACATACACACACATATATATATATA [CACACA_site7914] | 10.3 ± 0.11
AATCATTAAAGCATAATGTTTATGATCAATATGAAA [CACACA_negctrl_site887] | 8.27 ± 0.33
AAAAAAAAAAAACACACACACACACCCATACATACA [CACACA_site707] | 8.65 ± 0.56
AATATGTCTATATTTTTTATATGGAAATATTATAAA [GTGCAC_negctrl_site700] | 7.92 ± 0.39
AAAAAAAAAAAAAAAACACACATATATATATATATA [CACACA_site2436] | 10.4 ± 0.11
ATATATATATATATATGTACTTATTAAGATTAAAAA [XGTACX_site61] | 10.2 ± 0.2
ATAAATAAAACAACAGTGCAATAAAATTAGTTGAGG | 9.035 ± 0.021
TCTTTCTATTTATAATGTACTCAAAATTATTCTATA [XGTACX_site4867] | 8.6 ± 0.36
AATATACAAAATAAATAAAATATATATATATATATA [CACACA_negctrl_site216] | 10.2 ± 0.28
TATTATTTTTTTATTCTATTAAAAAGAAAAAAATGA [CACACA_negctrl_site407] | 7.95 ± 0.47
AATATTTTATTTTGGGTGCAAAAGAATATTATTTCA | 8.34 ± 0.071
ATACACACATATATGTGTACATATACATATATATAT [XGTACX_site6744] | 9.53 ± 0.32
ATAAAAATATTATAAGCACACATATATATATATATA [CACACA_site8781] | 10.2 ± 0.34
GCATAAATTATCATAACATAAATATAAAAATATAAT [GTGCAC_negctrl_site55] | 8.36 ± 0.37
ATAAAAAAAAATATATGTACATATATAAATTGATAT [XGTACX_site7409] | 8.73 ± 0.42
TTTTCATATATTTATTGTACATATTACATATATAAT [XGTACX_site2425] | 8.71 ± 0.23
